Data published in PubChem BioAssay (NCI).
Compounds without any hit were thinned out: in the full panel of roughly 79,000, 15% have a hit. Values without a mark were called inactive. Active and inactive are the calls of the source. No stated cut-off is given here; in the data, active means growth inhibition above about 70%; inactive means the rest.

What was measured:
[1] = NCI Yeast Anticancer Drug Screen. Data for the rad50 strain (AID 155);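 further: 0% = growth of vehicle-only cultures of the same strain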; settings: S. cerevisiae rad50 strain growth inhibition; at 50.0 µM; stronger effect = higher value
How it was run: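 DNA repair mutant yeast, compound exposure, growth read-out; inhibition is taken relative to vehicle.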

[2] = NCI Yeast Anticancer Drug Screen. Data for the mec2-1 strain (AID 157); settings: S. cerevisiae mec2-1 strain, at 50.0 µM, stronger effect = higher value
How it was run: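 Growth inhibition is read against vehicle-treated controls after compound exposure of the mec2-1 yeast strain, which is defective in DNA damage repair or cell cycle control.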

[3] = NCI Yeast Anticancer Drug Screen. Data for the sgs1 mgt1 strain (AID 161);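 further: 0% = growth of cultures given vehicle only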; settings: S. cerevisiae sgs1 mgt1 strain, at 50.0 µM, stronger effect = higher value
How it was run: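 Percent growth inhibition was derived by comparing compound-exposed mutant yeast with vehicle-exposed cultures. The strain carries alterations in DNA damage repair.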

[4] = NCI Yeast Anticancer Drug Screen. Data for the cln2 rad14 strain (AID 165);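 further: 0% = growth equal to vehicle treated cultures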; settings: S. cerevisiae cln2 rad14 strain, at 50.0 µM, stronger effect = higher value
How it was run: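 Growth inhibition, relative to vehicle-treated controls, is the read-out. The test organism is a yeast strain with defined genetic alterations, cln2 rad14.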

[5] = NCI Yeast Anticancer Drug Screen. Data for the bub3 strain (AID 167); settings: S. cerevisiae bub3 mutant strain, at 50.0 µM, stronger effect = higher value
How it was run: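 In this screen, a yeast mutant lacking normal mitotic checkpoint function is challenged with compound. Relative growth versus vehicle gives the inhibition value.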

[6] = NCI Yeast Anticancer Drug Screen. Data for the mlh1 rad18 strain (AID 175); settings: S. cerevisiae mlh1 rad18 strain growth inhibition; at 50.0 µM; stronger effect = higher value
How it was run: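 Cells of a genetically altered yeast strain, deficient in DNA damage repair, were treated with compound. Their growth was then compared with that of vehicle-treated cultures to give inhibition.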

Row | Compound | growth inhibition [1] | growth inhibition [2] | growth inhibition [3] | growth inhibition [4] | growth inhibition [5] | growth inhibition [6]
1 | CC(=O)OC1CC2CCCCC21 (stereo not given) | 10.6% | 7% | -0.6% | 37% | 13.8% | 2.3%
2 | Cc1ccc(S(=O)(=O)/C=C(\I)c2ccc([N+](=O)[O-])cc2)cc1 | 98.8% (active) | 99.2% (active) | 99.3% (active) | 98.8% (active) | 98.9% (active) | 99.1% (active)
3 | Cc1coc2c1C1OC(=O)C3(C/C=C\C(C)C2)OC13 (stereo not given) | 0.15% | -32.6% | -2.55% | -6.3% | -13.9% | -5.95%
4 | ClC1CC2CC1C1COCC21 (stereo not given) | 8.9% | -5.35% | -3.85% | -16.2% | -12.6% | -8.9%
5 | Cc1n[nH]c(=O)n1Nc1ccccc1 | 13.2% | -7.7% | 9.1% | 13.3% | 1.5% | 6.6%
6 | CC(=O)Nc1ccc(S(=O)(=O)O)c(C(F)(F)F)c1 | 17.1% | 21.1% | 12.6% | -8% | 26.5% | 11.4%
7 | CN=c1ss/c(=N\C(=S)N(C)C)n1C | -0.2% | -10.5% | -21.6% | 28% | -11.5% | 6.8%
8 | O=[N+]([O-])c1ccc(/C=C/c2cc(-c3ccccc3)nc3ccc4ccccc4c23)cc1 | -11.1% | 5.1% | 9.9% | 3.2% | -11.9% | 4.5%
9 | Cc1ccc2[nH]c(C)c(C(=O)c3ccncc3)c2c1 | -2.75% | -15.4% | 4.15% | -8.35% | -10.7% | -9.45%
10 | CCCC(=O)NC(Nc1ccc(S(=O)(=O)Nc2ccc(OC)nn2)cc1)(C(F)(F)F)C(F)(F)F | 1.55% | -19.1% | -0.6% | 0.35% | -16.8% | -9.25%
11 | CCOC(=O)CN=C1NNS(=O)(=O)c2ccccc21 | 3.55% | -17.4% | -10.2% | 28.4% | -23.1% | 6.35%
12 | CCCSc1ncnc2c1nc(C)n2CO | -2.15% | -2.55% | -1.35% | -14.1% | 2.3% | 0%
13 | Nc1ccc(Cn2ccc(=O)[nH]c2=O)cc1 | -14.4% | 3.2% | 0.25% | -26.9% | -11.2% | -0.8%
14 | COc1cc(C(OC(C)=O)OC(C)=O)c(Cl)cc1OC(C)=O | 5.5% | 5.15% | 17.1% | -2.1% | -2.6% | 11.8%
15 | C#CCOCCCC(=O)O | 6.95% | -8.2% | 0.6% | 0.3% | 16.2% | 11.7%
16 | Cc1ccc(S(=O)(=O)CCN2CCOCC2)cc1 | 15.3% | -3.15% | 5% | -32.3% | 5.85% | 2.8%
17 | NC(N)=NC(N)=Nc1cccc(S(=O)(=O)c2cccc(N=C(N)N=C(N)N)c2)c1 | 8.1% | -0.55% | -0.1% | 12.8% | -3.95% | 13.2%
18 | O=C1OC(c2ccc(O)c(O)c2)(c2ccc(O)c(O)c2)c2ccccc21 | -27.9% | -24.2% | -27.1% | 5.8% | -21.7% | -32.6%
19 | C/C(CC(=O)Nc1cccc(Cl)c1C)=N\N=C(N)N | -10.2% | -27.6% | -15.2% | 19.4% | -23% | -8.9%
20 | CC1=C(C(=O)N(C)c2ccc(Cl)c(C(=O)OC(C)C)c2)SCCO1 | -19.6% | -50.8% | -12.1% | -6% | -11.8% | -28.1%

Row | Compound | growth inhibition [1] | growth inhibition [2] | growth inhibition [3] | growth inhibition [4] | growth inhibition [5] | growth inhibition [6]
21 | COc1ccc2c(c1)CCCN2S(=O)(=O)c1ccccc1[N+](=O)[O-] | -25.7% | -3.9% | -17.9% | -7.65% | 39.2% | 1.85%
22 | c1ccc(CSC2(SCc3ccccc3)CCCC2)cc1 | -7.3% | -19.3% | -22.6% | 11.8% | -1.1% | -4.45%
23 | S=C(SSSC(=S)N(C1CCCCC1)C1CCCCC1)N(C1CCCCC1)C1CCCCC1 | 1.5% | 3.7% | 10.1% | 1.45% | -5.9% | 17.2%
24 | CN(C)C(=S)SCCC(=O)O | 3.05% | -4.3% | 6.05% | 8.5% | -2.65% | -8.2%
25 | COC(=O)C(=O)c1c(C(=O)OC)nc2nnc(N)n2c1-c1ccc(O)c(OC)c1 | 0.5% | -11.9% | -2.65% | -31.8% | 16.5% | -9.9%
26 | Nc1ccc2ccc3ccc(N)nc3c2n1 | 36% | 38% | 40.7% | -1.8% | 44.1% | 17.1%
27 | COc1ccc(NS(=O)c2ccccc2OC)cc1 (stereo not given) | 2.7% | 4.5% | 14.3% | -18.9% | 8.05% | 5.5%
28 | O=[N+]([O-])c1ccc(Cl)c2cccnc12 | 27.2% | -7.65% | -0.15% | 7.3% | 0.45% | 50.4%
29 | O=C1NC(N2CCCCC2)=N/C1=C\c1ccco1 | -11.8% | 0.2% | 8.35% | 13.7% | -5.65% | -33.8%
30 | CCC(C)C(O)CC (stereo not given) | -9.5% | -8.55% | 2.3% | 19.4% | 7.6% | -16.2%
31 | Nc1ccn(C2OC(COP(=O)(O)O)C(O)C2O)c(=O)n1 (stereo not given) (tested in a mixture with another compound) | -3.8% | -4.25% | -0.75% | -44.4% | 1.15% | 14.1%
32 | CC1=C(C(=O)Nc2ccccc2C)C(c2ccccc2)C(C(=O)Nc2ccccc2C)=C(C)N1 | 10.7% | 15.2% | 9.25% | 6.3% | 16.3% | 7.1%
33 | CCNC(=O)OCc1c(COC(=O)NCC)c(-c2ccc(Cl)c(Cl)c2)n2c1CCC2 | 27.4% | 24.8% | 35.4% | 66.5% | 10.4% | 40.8%
34 | N#CC1C(=O)NC(=S)NC1c1ccc(Cl)c(Cl)c1 (stereo not given) | -3.15% | -16.9% | -25.9% | -19.6% | -13.8% | -5.25%
35 | COc1ccc(SC/C(=N\NOS(=O)(=O)c2ccc(C)cc2)c2ccccc2)cc1 | 85.1% (active) | 34.1% | 93.3% (active) | 61% | 61% | 87.7% (active)
36 | O=c1oc2c(c(N(c3ccccc3)c3ccccc3)c1Cl)CCc1nc(-c3ccccc3)sc1-2 | 3% | -1.25% | -7.6% | 10.8% | -1.55% | -14.9%
37 | CC1=C(C)C2C3C(=O)NC(=O)C3C1C1C3C(=O)NC(=O)C3C21 (stereo not given) | -21.8% | -7.75% | 7.3% | -12.8% | 10.1% | 17.1%
38 | COc1ccccc1NC(=O)CC(=O)NN | -0.25% | 2.15% | -3.9% | -25.1% | -1.8% | 0.7%
39 | CC(C)c1cccc(C(C)C)c1NC(=O)/C(Cc1nc2ccc(Cl)cc2[nH]c1=O)=N\NC(=O)C[N+](C)(C)C | 17.7% | 16.2% | -12.3% | 25.7% | 26.9% | 22.7%
40 | O=C(O)C1[N-]CCNC1C(=O)O.[O]=[V][OH] (stereo not given) | -10.7% | -2.4% | -4.6% | -16.9% | -2.25% | -5.05%
